Screens as filed in PubChem BioAssay.
NR3A LBD binder = binders of NR3A ligand-binding domain, primary screen, biophysical, differential scanning fluorimetry, uHTS | Tm shift relative to glycine control, % at 25 µM | 2.5% of 340,000 active | Glutamate receptor ionotropic, NMDA 3A (GRIN3A) ligand-binding domain | NR3A LBD differential scanning fluorimetry, Tm shift; 0% = protein alone, 100% = glycine-bound protein;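 active means melting temperature shift of at least 10% of the positive control shift, at one fixed dose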
Beta cell apopt = inhibitors of cytokine-induced beta cell apoptosis, primary screen, luminescence. AID 435005, 2010. 0.8% of 300,000 active. INS-1E cytokine-induced death, ATP luminescence, 48 h; percent of positive-control rescue, neutral wells zero. protection from apoptosis, % (test concentration not listed);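 active means Every replicate reaches about 75%, or at least half do and their mean reaches it too, limit read from the data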;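 further: 0% = cytokine-treated negative control wells and 100% = positive control rescue; higher means more ATP so stronger rescue from cytokine killing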
Mdm2 MdmX PPI = inhibitors of human Mdm2-MdmX association, primary screen, cell-based, luminescence, split luciferase, SaOS-2, uHTS. Protein Mdm4 (Homo sapiens) + E3 ubiquitin-protein ligase Mdm2 (Homo sapiens), …. SaOS-2 split-luciferase Mdm2/MdmX complementation. inhibition, % at 8 µM. 3% of 330,000 active;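 active means inhibition of at least 50% at 8 µM in the primary screen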
Target sequence (O15151 whole entry, looked up): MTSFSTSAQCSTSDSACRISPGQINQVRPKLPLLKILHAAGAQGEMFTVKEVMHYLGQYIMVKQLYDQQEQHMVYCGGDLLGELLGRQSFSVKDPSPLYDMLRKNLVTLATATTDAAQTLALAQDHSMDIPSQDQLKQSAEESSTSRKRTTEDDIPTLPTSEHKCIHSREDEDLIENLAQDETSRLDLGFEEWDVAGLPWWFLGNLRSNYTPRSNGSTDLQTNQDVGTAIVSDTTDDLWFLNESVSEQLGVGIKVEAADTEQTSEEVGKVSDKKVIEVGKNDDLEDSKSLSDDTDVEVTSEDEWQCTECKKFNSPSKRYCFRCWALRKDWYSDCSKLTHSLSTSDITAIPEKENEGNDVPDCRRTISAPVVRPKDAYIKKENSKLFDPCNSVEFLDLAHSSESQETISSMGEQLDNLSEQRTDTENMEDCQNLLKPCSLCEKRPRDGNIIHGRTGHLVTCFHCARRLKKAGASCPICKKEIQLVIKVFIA
Target sequence (Q00987 whole entry, looked up): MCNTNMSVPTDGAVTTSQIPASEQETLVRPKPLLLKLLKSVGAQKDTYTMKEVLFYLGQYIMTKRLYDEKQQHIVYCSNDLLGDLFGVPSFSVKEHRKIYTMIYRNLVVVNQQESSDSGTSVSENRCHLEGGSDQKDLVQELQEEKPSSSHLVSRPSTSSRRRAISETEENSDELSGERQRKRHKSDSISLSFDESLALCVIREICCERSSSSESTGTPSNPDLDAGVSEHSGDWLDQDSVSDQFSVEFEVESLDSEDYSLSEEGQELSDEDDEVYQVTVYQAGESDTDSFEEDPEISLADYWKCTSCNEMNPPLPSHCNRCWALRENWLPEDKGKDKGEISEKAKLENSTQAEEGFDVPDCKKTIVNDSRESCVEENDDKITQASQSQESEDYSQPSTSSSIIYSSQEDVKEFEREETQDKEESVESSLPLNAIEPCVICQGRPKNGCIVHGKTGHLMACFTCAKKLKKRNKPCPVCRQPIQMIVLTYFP
CSC inhib = cancer stem cell viability inhibitors, primary screen, luminescence | AID 2717, 2010 | 1.1% of 300,000 active | cancer stem cell-like cells viability | inhibition, % at 7.5 µM; in the data active means inhibition above about 75%; tested in HMLE shEcad cells
MPTP block = mitochondrial permeability transition pore inhibitors, primary screen, biochemical, isolated mouse mitochondria, absorbance. Ca2+ swelling absorbance, 30 min. 1.4% of 360,000 active. inhibition, % at 10 µM. AID 602449, 2012;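 active means inhibition of 50% or more, scaled per plate between neutral and stimulator controls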;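 further: 0% = DMSO wells given calcium and 100% = 1 mM EGTA wells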
Gli-Sufu antag = Gli-Sufu pathway antagonists, primary screen, luciferase luminescence, Sufu-KO-LIGHT cells, uHTS | AID 588413, 2011 | Sufu-KO-LIGHT fibroblasts, Gli luciferase reporter luminescence | inhibition, % at 5 µM | 0.74% of 340,000 active;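 active means inhibition above about 55%, limit read from the data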;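 further: 0% = DMSO-treated cells and 100% = wells with medium but no cells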
Mdm2 MdmX conf = Mdm2-MdmX complex disruptors, retested hits, confirmation, luminescence, single concentration | shares compounds with Mdm2 MdmX PPI | inhibition, % at 8 µM | 55% of 10,000 active | Mdm2-MdmX binding, luminescent assay; in the data active means inhibition above about 40%
FLuc counter = full-length luciferase signal inhibition, confirmation, counter-screen for Mdm2/MdmX interaction inhibitor project, cell-based, single concentration, SaOS-2. shares compounds with Mdm2 MdmX PPI. SaOS-2 full-length luciferase counterscreen, luminescence. inhibition, % at 8 µM. 77% of 6,200 active. AID 504607, 2011;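 active means mean inhibition at 8 µM reaching about 37%, which flags the compound as non-specific, limit read from the data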;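 further: p53-null SaOS-2 cells with luciferase driven by a doxycycline-inducible promoter; compound on cells about two nights before reading with doxycycline added after day one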
An asterisk follows results filed as active; . = not tested or not shown. Rows were chosen to be rich in hits. Some 6.6% of all compounds tested hit in one or more screens of this group.

SMILES	NR3A LBD binder	Beta cell apopt	Mdm2 MdmX PPI	CSC inhib	MPTP block	Gli-Sufu antag	Mdm2 MdmX conf	FLuc counter
O=C1/C(=C/c2ccc([N+](=O)[O-])cc2)C=C(c2ccccc2)N1c1ccc(O)cc1	0.4	17.5	61.4*	.	6.6	33.3	57.9*	52.1*
Cc1cc(C(=O)OCC(=O)Nc2ccc(F)cc2[N+](=O)[O-])c2ccccc2n1	-3.1	2.8	52.0*	-13.1	-0.5	12.1	50.6*	100.2*
Cc1cc(C)nc(S/C=C/C(=O)c2ccc(F)cc2)n1	.	2.5	100.9*	20.3	.	.	-2.1	.
O=c1c2c(nc3nc(NCc4ccccc4Cl)[nH]n13)CCC2	.	.	66.9*	-4.8	.	.	-4.3	.
C/C(CCC12CC3CC(CC(C3)C1)C2)=N\NC(N)=S	-1.2	13.8	31.2	18.9	-0.2	39.6	.	.
CC(O)(CC(=O)O)CC(=O)O	.	4.0	8.7	-14.0	.	.	.	.
C/C(=N\NC(=O)c1ccc(O)cc1)c1cccc(NC(=O)c2ccc(Cl)cc2)c1	6.2	-3.1	58.3*	22.4	0.3	-38.2	-2.6	.
CC(=O)c1ccc2c(c1)N(CCCN(C)C)c1ccccc1S2	1.8	.	.	.	28.8	7.0	.	.
COc1ccc(OCC(=O)Nc2ccccc2N2CCCCC2)cc1	-2.3	8.8	60.8*	60.7	-1.0	4.4	76.0*	59.1*
O=C1NC[C@@H](CCCCN2CCN(Cc3ccccc3)C(=O)C2=O)N(Cc2ccccc2)C1=O	.	.	.	.	-0.9	.	.	.
Cc1nnc(SC(C)C(=O)Nc2sc3c(c2C#N)CCCC3)[nH]c1=O (stereo not given)	1.7	2.4	6.3	-2.9	0.0	3.8	.	.
O=C(Nc1ccc(NC(=O)c2cccs2)c(Cl)c1)c1ccco1	-3.6	-5.8	17.8	-1.8	3.4	24.3	.	.
CCOC(=O)NC(=O)CSc1nc(C)cc(C(F)(F)F)c1C#N	1.1	-12.6	58.9*	-3.0	-0.9	-25.0	14.8	.
CC(C)C[C@H]1CN([C@@H](CC(C)C)CN2CCC[C@H]2CN2C(=O)C(=O)NC[C@@H]2Cc2ccc(O)cc2)C(=O)C(=O)N1CC1CCCCCC1	.	.	.	.	-3.2	.	.	.
COc1cccc2sc(N(CCN(C)C)C(=O)/C=C/c3cccs3)nc12	0.0	2.7	56.0*	5.9	1.8	3.9	27.4	.
COc1ccc2c(-c3ccc(OCCN4CCCCC4)cc3)c(-c3ccccc3OC)sc2c1	8.7	.	62.7*	.	0.8	0.0	16.4	.
O=C(c1ccc(F)cc1)N1CCN(S(=O)(=O)c2ccc(Br)cc2)CC1	-0.7	-6.1	-7.3	-17.6	-1.3	8.6	.	.
CCN1C[C@@H]2[C@@H]3C(=O)N(C)C(=O)[C@@H]3[C@](CC)(C(=O)OC)N2C1=NCc1ccccc1	1.0	.	.	.	2.6	5.0	.	.
O=C(Nc1ccc2c(c1)OCCO2)NC1(C(F)(F)F)Oc2ccccc2O1	-5.6	-3.4	12.6	26.7	1.2	0.9	.	.
O=c1[nH]c(CN2CCN(c3ccccc3)CC2)nc2scc(-c3ccccc3)c12	-2.1	-11.1	71.7*	48.7	0.0	-5.5	73.0*	54.1*
COc1ccccc1N(Cc1ccccc1)S(=O)(=O)c1cccc(C(=O)Nc2cc(C)ccn2)c1	-8.4	-12.7	68.1*	31.9	1.1	-20.0	56.0*	160.3*
CCOc1ccc(S(=O)(=O)N2CCCC(C(=O)NCc3ccccc3)C2)cc1 (stereo not given)	1.1	-8.1	21.8	-8.5	1.0	-15.2	.	.
COc1ccc([C@H]2CC(=O)C=C(c3cc(Br)ccc3OC)C2)cc1	0.2	3.6	50.0*	.	1.3	-5.9	43.8*	46.6*
CC(C)n1nnnc1C1c2ccccc2C(=O)N1CCc1c[nH]c2ccccc12 (stereo not given)	.	.	.	.	-0.4	.	.	.
Cc1cc(-n2c(SCC(=O)Nc3ccc(F)c(F)c3)nc3n[nH]c(C)c3c2=N)ccc1Cl	25.5*	76.2*	93.9*	68.4	1.1	-22.0	71.5*	41.6*
SMILES	NR3A LBD binder	Beta cell apopt	Mdm2 MdmX PPI	CSC inhib	MPTP block	Gli-Sufu antag	Mdm2 MdmX conf	FLuc counter
Cc1ccc(C(=O)N2CCCCC2)cc1NC1=C(Cl)C(=O)N(Cc2ccccc2)C1=O	0.4	.	56.4*	.	0.0	-6.0	49.9*	64.0*
CC1=CC(C)(C)N2C(=O)C(=O)c3cc(OC(=O)c4ccco4)cc1c32	-0.8	11.5	74.6*	-6.7	-0.9	-3.2	58.9*	51.6*
Cc1ccc(OCCn2cc(C(=S)N3CCCC3)c3ccccc32)cc1C	-0.6	20.3	95.7*	-6.9	-0.7	0.5	91.5*	54.4*
O=C(Nc1cccc(NC(=O)c2cncc(Br)c2)c1)c1cncc(Br)c1	-2.4	6.9	18.9	-14.7	0.3	11.7	.	.
O=C(O)c1cccc(Nc2nc(-c3cccnc3)nc3ccccc23)c1	1.8	-2.3	-5.7	-8.3	-0.8	-5.6	.	.
O=C(/C=C/c1cccs1)N1CCC2(CC1)Oc1ccc(Cl)cc1C(=O)C21CC(c2cccnc2)=NO1 (stereo not given)	-4.7	13.9	67.3*	45.2	0.0	4.0	27.1	.
COc1ccc2[nH]c(C(=O)N/N=C/c3ccc(OC)c(O)c3)cc2c1	.	37.8	56.4*	47.8	1.5	26.2	53.0*	67.4*
COc1cc(C#Cc2c(-c3cncn3C)n(C)c3ccc(-c4cnc(N5CCOCC5)nc4)cc23)cc(OC)c1	-4.2	15.5	80.9*	.	0.3	-0.3	14.2	.
Cc1cc(C)n(-c2nc(NCCN(C)C)c3c4c(sc3n2)COC(C)(C)C4)n1	-1.9	-1.3	65.3*	5.9	-1.6	-1.3	37.2	62.9*
CCCCNC(=O)C1(C)CCN1Cc1cccc2c(OC)cc(C(=O)OCC)cc12 (stereo not given)	.	.	.	.	1.0	.	.	.
CCCCN(CC)S(=O)(=O)c1ccc(C(=O)N(CCCN(C)C)c2nc3cc(C)cc(C)c3s2)cc1	-0.1	43.3	71.3*	98.7*	-2.2	27.7	10.3	.
CN(C)CCCN(C(=O)c1ccc2c(c1)OCCO2)c1nc2cc3c(cc2s1)OCO3	0.7	-13.2	35.3	-6.7	-1.1	24.4	.	.
COc1ccc(C(=O)C[n+]2ccc(-c3nnc4n3CCC4)cc2)cc1	5.6	-3.9	-15.3	.	-0.4	-1.4	.	.
COCCNC(=O)COc1ncnc2scc(-c3ccc(F)cc3)c12	-0.6	-3.8	-6.4	7.3	-2.0	-5.2	.	.
Cc1cccc(NC2=NC(C)(C)N=C(N)N2)c1	-0.9	3.5	33.6	.	0.8	2.9	.	.
